# High-throughput results: PubChem BioAssay, Broad Institute
# The sample as a whole holds a higher share of hits than the screen did.
# DUX4 inh: inhibitors of DUX4-driven ZSCAN4 reporter expression, primary screen, 293T cells, Gaussia and Italica luciferase; 293T-iDUX4 ZSCAN4-Gaussia luciferase reporter, 24 h; hits give low values; hit rate 0.8% among 37,000; activity change, negative = inhibition, % (test concentration not listed);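 active = mean inhibition of at least 10% in the main channel, exceeding the control channel by a set limit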
# Hits are given with their value; 0 = inactive.
SMILES,DUX4 inh
COC(=O)C[C@H]1CC[C@@H]2[C@H](COc3ccc(NC(=O)Cc4cccs4)cc3C(=O)N2C)O1,0
CCCC#Cc1ccc([C@H]2[C@H]3CN(Cc4ccncc4)CCCCN3[C@H]2CO)cc1,0
COCC#Cc1ccc([C@@H]2[C@H](CO)N3C(=O)CN(C(=O)Nc4ccccc4F)C[C@@H]23)cc1,0
OC[C@H]1[C@@H](c2ccc(-c3cccc(F)c3)cc2)[C@@H]2CN(Cc3cncnc3)CCCCN12,0
CCC(=O)N1[C@H](CN(CC)C(=O)c2cccc(F)c2)[C@@H](c2ccccc2)[C@@H]1CO,0
C[C@@H]1CN([C@H](C)CO)C(=O)c2ccccc2-c2ccccc2CO[C@H]1CN(C)S(=O)(=O)c1cccc(F)c1,0
OC[C@@H]1[C@@H](c2ccc(C#Cc3ccccc3F)cc2)[C@@H]2CN(Cc3cncnc3)CCCCN12,0
CCCC#Cc1cnc2c(c1)C(=O)N([C@@H](C)CO)C[C@H](C)[C@H](CN(C)Cc1ccccc1F)O2,0
COc1cccc(C(=O)Nc2ccc3c(c2)C(=O)N(C)[C@H]2CC[C@H](CC(=O)NCCCN4CCOCC4)O[C@@H]2CO3)c1,0
CCC(=O)Nc1ccc2c(c1)C(=O)N(C)[C@H]1CC[C@@H](CC(=O)N[C@H](C)c3ccccc3)O[C@@H]1CO2,0
Cc1cccc(S(=O)(=O)N(C)C[C@@H]2OCc3ccccc3-c3c(n(C)c4ccccc34)C(=O)N([C@@H](C)CO)C[C@H]2C)c1,-53
OC[C@@H]1[C@H](c2ccccc2)C2(CN(Cc3nccs3)C2)N1CC1CCOCC1,0
C[C@H]1CN([C@@H](C)CO)C(=O)c2c(c3ccccc3n2C)-c2ccccc2CO[C@@H]1CN(C)C,0
C[C@@H]1CN([C@@H](C)CO)C(=O)c2ccccc2-c2ccccc2CO[C@H]1CN(C)Cc1ccccc1C(F)(F)F,0
COc1ccc(NC(=O)N2C[C@@H]3N[C@H](C2)C3c2ccc(-c3cccc(F)c3)cc2)cc1 (stereo partly specified),0
OC[C@@H]1[C@H](c2ccc(-c3cccc(F)c3)cc2)[C@H]2CN(Cc3cncnc3)CCCCN12,0
O=C(C[C@H]1C[C@H]2c3cc(NC(=O)Cc4ccncc4)ccc3O[C@H]2[C@H](CO)O1)NCc1ccccn1,0
COCCNC(=O)C[C@@H]1CC[C@H]2[C@@H](COC[C@@H](O)CN2Cc2ccc(Cl)c(Cl)c2)O1,0
OC[C@H]1[C@H](c2ccc(C#CC3(O)CCCC3)cc2)[C@@H]2CN(Cc3ccncc3)CCCCN12,0
COc1ccc(C#Cc2ccc([C@@H]3[C@@H](CO)N4CCCCN(Cc5ccccc5F)C[C@@H]34)cc2)cc1,-30
COc1ccccc1-c1ccc([C@@H]2[C@H](C#N)N[C@@H]2CO)cc1,0
COc1ccc2c3c(n(C)c2c1)[C@@H](CO)N(CC1CC1)CC31CCN(C(C)=O)CC1,0
CC(C)CC#Cc1ccc([C@@H]2[C@@H](CO)N3C(=O)CN(C(=O)Cc4ccccc4)C[C@H]23)cc1,0
COc1ccc(C#Cc2ccc([C@H]3[C@H](CO)N4CCCCN(Cc5ccccc5F)C[C@@H]34)cc2)cc1,-21
COc1ccccc1NC(=O)N1CC(=O)N2[C@H](C1)[C@@H](c1ccc(C#CC(C)C)cc1)[C@@H]2CO,0
SMILES,DUX4 inh
CCC(=O)N1[C@@H]2c3cccc(=O)n3C[C@H]1[C@H](CO)[C@H]2C(=O)NC1CCC1,0
COc1ccc(NC(=O)N2C[C@@H]3N[C@H](C2)C3c2ccc(-c3cccnc3)cc2)cc1 (stereo partly specified),0
OC[C@@H]1[C@H](c2ccc(-c3cccc(F)c3)cc2)[C@@H]2CN(Cc3cncnc3)CCCCN12,0
CC[C@H]1CC=CC[C@@H](C)Oc2ccccc2C(=O)N(C)[C@@H](C(C)C)C(=O)N1 (mixture of isomers),0
CC(=O)N1CC(=O)N2[C@H](CO)[C@H](c3ccc(C#Cc4cccnc4)cc3)[C@H]2C1,-20
C[C@H]1CN([C@@H](C)CO)C(=O)CCCn2nncc2CO[C@@H]1CN(C)C(=O)Nc1cccc(C(F)(F)F)c1,0
C[C@@H]1CCCCO[C@@H](CN(C)C(=O)Cc2ccccc2)[C@@H](C)CN([C@@H](C)CO)C(=O)c2cc(N(C)C)ccc2O1,0
C[C@@H]1CN([C@@H](C)CO)C(=O)c2c(c3ccccc3n2C)-c2ccccc2CO[C@H]1CN(C)Cc1cccc2c1OCCCO2,-31
OC[C@@H]1[C@@H](c2ccc(-c3cccnc3)cc2)[C@H]2CN(Cc3ccccn3)CCCCN12,0
N#Cc1ccc(-c2ccc(C3[C@H]4CNC[C@@H]3N4C(=O)Nc3ccc(Cl)cc3)cc2)cc1 (stereo partly specified),0
COCC#Cc1ccc([C@@H]2[C@@H](CO)N3CCCCN(C(=O)Nc4cc(F)ccc4F)C[C@@H]23)cc1,0
COc1ccc(S(=O)(=O)Nc2ccc3c(c2)[C@H]2C[C@H](CC(=O)N(C)C)O[C@H](CO)[C@H]2O3)cc1,0
COc1ccc2c3c(n(C)c2c1)[C@@H](CO)N(S(C)(=O)=O)CC31CCN(C(=O)C2CCCC2)CC1,0
COc1cccc(S(=O)(=O)N2CCCCN3[C@H](C2)[C@H](c2ccc(-c4cccnc4)cc2)[C@@H]3CO)c1,-35
COCC(=O)N1CCC2(CC1)CN(Cc1cccc(Cl)c1)[C@H](CO)c1[nH]c3cc(OC)ccc3c12,0
C[C@H](CO)N1C[C@H](C)[C@@H](CN(C)Cc2ccc(C(=O)O)cc2)OCc2cnnn2CCCC1=O,0
COCC(=O)N1CC(=O)N2[C@H](CO)[C@H](c3ccc(C#Cc4cccnc4)cc3)[C@H]2C1,-22
C[C@@H]1CN([C@H](C)CO)C(=O)c2c(c3ccccc3n2C)-c2ccccc2CO[C@@H]1CN(C)S(=O)(=O)Cc1ccccc1,0
Cn1cnc(S(=O)(=O)N2CCCCN3[C@H](C2)[C@H](c2ccc(-c4cccc(F)c4)cc2)[C@@H]3CO)c1,0
O=S(=O)(c1ccccc1)N1CCCCN2[C@H](C1)[C@@H](c1ccc(-c3ccccc3)cc1)[C@@H]2CO,0
COc1ccc(NC(=O)Nc2ccc3c(c2)C(=O)N([C@@H](C)CO)C[C@@H](C)[C@H](CN(C)S(=O)(=O)c2cccs2)OCCCC[C@H](C)O3)cc1,0
COc1ccc2c3c([nH]c2c1)[C@@H](CO)N(C(=O)c1ccncc1)CC31CCN(C(=O)NC(C)C)CC1,0
O=C(Nc1cccc(F)c1)N1CCCCN2[C@H](CO)[C@H](c3ccc(-c4ccncc4)cc3)[C@@H]2C1,0
CN1[C@@H]2Cn3c(ccc(-c4ccncc4)c3=O)[C@H]1[C@@H](C(=O)Nc1nccs1)[C@@H]2CO,0
OC[C@@H]1[C@@H](c2ccc(C#CC3(O)CCCC3)cc2)[C@H]2CN(Cc3ccncc3)CCCCN12,0
CCCC#Cc1ccc([C@H]2[C@@H](CO)N3CCCCN(Cc4ccncc4)C[C@@H]23)cc1,0
CCCNC(=O)N1[C@H](CO)[C@H](c2ccc(C3=CCCC3)cc2)[C@@H]1CN(C)C(C)=O,0
C[C@H](CO)N1C[C@H](C)[C@H](CN(C)S(=O)(=O)CC(F)(F)F)OCc2ccccc2-c2c(n(C)c3ccccc23)C1=O,-33
OC[C@@H]1[C@@H](c2ccc(-c3cccc(F)c3)cc2)[C@H]2CN(CCC(F)(F)F)CCCCN12,-35
CCCNC(=O)N1CC2(C1)CN(Cc1ccccc1)[C@@H](CO)c1[nH]c3cc(OC)ccc3c12,-10
